An excerpt weighted towards active compounds, which were near 1.3% of everything screened.
PREPL inhibitor = human PREPL enzyme inhibition; Q4J6C6; recombinant PREPL, fluorescence polarization activity-based probe; inhibition, % at 5.96 µM; 320,000 tested, 0.68% active; in the data active = inhibition above about 43%;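 also: 0% = enzyme with DMSO and 100% = wells lacking enzyme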
DNA FID counter = fluorescent intercalator displacement, NS3 helicase counter-screen. inhibition, % at 7.9 µM. DNA fluorescent intercalator displacement, fluorescence. 290,000 tested, 0.17% active. AID 1845; in the data active = inhibition above about 37%;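 also: 0% = vehicle and 100% = reference compound; higher means more ethidium bromide displaced from hairpin DNA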
RAD54 inh = RAD54 (human) branch migration inhibition | RAD54 Holliday junction branch migration, FAM/BHQ fluorescence | inhibition, % at 10.4 µM | 360,000 tested, 0.14% active | AID 602329;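 active = mean normalized replicate activity at least 40 and at least half of replicates scoring 40 or more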;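 also: 0% = median of neutral control wells and 100% = median of positive control wells; inhibitors cause a drop in the FAM fluorescence signal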
RAD52 inh = blocks human RAD52 DNA annealing; P43351; recombinant RAD52 DNA annealing, FRET fluorescence; inhibition, % at 18.7 µM; 360,000 tested, 0.46% active; AID 651710;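 active = every replicate showing at least 50% inhibition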
Target sequence (P43351 whole entry, looked up): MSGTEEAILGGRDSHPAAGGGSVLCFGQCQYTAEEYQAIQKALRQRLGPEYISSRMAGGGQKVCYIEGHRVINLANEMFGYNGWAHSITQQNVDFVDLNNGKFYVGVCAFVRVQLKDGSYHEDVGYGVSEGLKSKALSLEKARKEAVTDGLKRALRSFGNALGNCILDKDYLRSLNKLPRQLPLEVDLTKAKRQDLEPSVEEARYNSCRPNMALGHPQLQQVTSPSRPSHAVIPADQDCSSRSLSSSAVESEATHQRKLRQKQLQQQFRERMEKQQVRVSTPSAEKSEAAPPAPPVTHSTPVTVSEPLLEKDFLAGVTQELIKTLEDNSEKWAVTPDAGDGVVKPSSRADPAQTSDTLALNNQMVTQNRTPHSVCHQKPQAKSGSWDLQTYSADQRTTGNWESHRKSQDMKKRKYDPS
UBC13 polyUb = blocks human UBC13 polyubiquitin chain formation; TR-FRET; P61088; 330,000 tested, 0.47% active; AID 485273; inhibition, % at 20 µM; in the data active = inhibition above about 45%, passing the limit was not always enough
Target sequence (P61088 whole entry, looked up): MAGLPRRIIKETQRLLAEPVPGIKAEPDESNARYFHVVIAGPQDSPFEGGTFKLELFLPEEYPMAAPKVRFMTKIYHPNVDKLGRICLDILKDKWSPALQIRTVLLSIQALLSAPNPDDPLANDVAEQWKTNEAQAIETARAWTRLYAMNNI
MIN6 prolif = MIN6 beta-cell proliferation induction. AID 2380. MIN6 cells proliferation, ATPlite luminescence, 48 h; cells starved in 0.2% serum; 100% = growth in 10% serum. 330,000 tested, 0.29% active. proliferation, % at 10 µM;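 active = compounds whose signal lies at least 3.5 SD above the mean of all wells on their plate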;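 also: 0% = DMSO-treated cells in low-serum medium and 100% = 10% serum control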
Numbers without * were called inactive; . = no result given; ! = a repeat was not active.

SMILES | PREPL inhibitor | DNA FID counter | RAD54 inh | RAD52 inh | UBC13 polyUb | MIN6 prolif
COc1cccc(S(=O)(=O)N2C[C@@H]3N[C@H](C2)C3c2ccc(-c3cccc(C)c3)cc2)c1 (stereo not given in full) | . | . | . | 56.7*! | . | .
O=C(N[C@H]1CC[C@@H](CCNS(=O)(=O)Cc2ccccc2)O[C@H]1CO)c1cnccn1 | . | . | 4.9 | 0.4 | . | .
O=C1Cc2cc(S(=O)(=O)N3CCNCC3)ccc2N1 | 24.9 | . | . | 76.9* | -3.8 | -0.1
CN(C)C(=O)C[C@H]1C[C@H]2c3cc(NC(=O)NC4CCCCC4)ccc3O[C@H]2[C@@H](CO)O1 | . | . | 1.5 | -13.9 | . | .
Cc1cc(N=Nc2ccc(C)c(N=Nc3cc(C)c(N)cc3N)c2)c(N)cc1N | 69.9* | 7.2 | 100.6* | 79.8* | -68.7 | -3.7
CN(C[C@@H]1[C@@H](c2ccccc2)[C@H](CO)N1C(=O)c1ccccc1)C(=O)C1CC1 | . | . | 1.8 | -15.4 | . | .
Cc1noc(C)c1S(=O)(=O)N(C)C[C@H]1Oc2ccc(NC(=O)Nc3ccc(C(F)(F)F)cc3)cc2CC(=O)N([C@@H](C)CO)C[C@H]1C | . | . | 3.4 | . | . | .
COc1ccc(-c2ccc(C3[C@H]4CNC[C@@H]3N4C(=O)Nc3ccc(F)cc3)cc2)cc1 (stereo not given in full) | . | . | . | -71.4 | . | .
Cc1nn(CC(=O)NCCCN2CCN(Cc3ccccc3)CC2)c(=O)c2cc(-c3ccccc3)nn12 | 3.8 | 18.9 | 5.5 | -5.4 | 24.1 | -5.4
Cc1ccc(NC(=S)N(CCCN(C)C)Cc2cc3cc4c(cc3[nH]c2=O)OCO4)c(C)c1 | 31.9 | 44.4* | . | -4.7 | 15.4 | -3.5
COc1cc(Sc2ccc(C)cc2)c(OC)cc1N | 47.2* | 8.1 | 7.0 | . | -12.2 | -4.8
CN1CCN(C(=O)C[C@@H]2CC[C@H]3[C@@H](COC[C@@H](O)CN3CC3CC3)O2)CC1 | . | . | 22.7 | -11.6 | . | .
CN(C)CCN(C(=O)C1=COCCO1)c1nc2ccc(F)cc2s1 | 15.8 | 7.9 | 6.5 | 19.4 | -4.2 | 4.3
COc1ccc(CN(C)C[C@@H]2OCCCC[C@H](C)Oc3ccc(NS(=O)(=O)c4ccc(Cl)cc4)cc3C(=O)N([C@H](C)CO)C[C@@H]2C)cc1 | . | . | -1.4 | 55.3* | . | .
O=C(CN1CCOCC1)NCC[C@H]1CC[C@@H](NC(=O)Nc2ccc(C(F)(F)F)cc2)[C@@H](CO)O1 | . | . | -1.3 | -2.6 | . | .
CN(C)CCNc1ccc(CO)c2sc3ccc(O)cc3c(=O)c12 | . | . | . | 0.3 | . | .
O=C(CN1CCOCC1)N1C[C@@H]2N[C@H](C1)C2c1ccc(/C=C/c2ccccc2)cc1 (stereo not given in full) | . | . | . | 17.4 | . | .
COc1ccc(NC(=O)N(C)C[C@H]2OCCCC[C@@H](C)Oc3ccc(NS(=O)(=O)c4ccccc4)cc3C(=O)N([C@H](C)CO)C[C@@H]2C)cc1 | . | . | 0.3 | 98.8* | . | .
COc1ccccc1C(=O)Nc1c(C(=O)N(CCN(C)C)Cc2ccco2)oc2ccccc12 | -14.7 | 37.3* | 3.2 | -4.6 | 26.6 | -7.8
CCOc1ccc(CCN2C(=S)N([C@@H](Cc3ccc(O)cc3)CN3CCCC3CN3C(=S)NC[C@@H]3Cc3ccc(O)cc3)C[C@@H]2CC(C)C)cc1 (stereo not given in full) | . | . | 2.5 | -45.9 | . | .
Cc1noc(C)c1NC(=O)N(C)C[C@@H]1Oc2cc(C#CCC3CCCC3)ccc2S(=O)(=O)N([C@H](C)CO)C[C@@H]1C | . | . | -3.8 | 98.6* | . | .
CCCNC(=O)[C@@H]1[C@@H](CO)[C@@H]2Cn3c(ccc(/C=C/c4ccccc4)c3=O)[C@@H]2N1CC | . | . | -9.9 | -4.2 | . | .
Cc1cc(=O)oc2cc(OCCCC[n+]3ccccc3)ccc12 | 6.5 | 8.5 | . | 3.6 | -1.4 | 2.6
CN(C)C(=O)C[C@@H]1CC[C@@H](NC(=O)Nc2cccc(F)c2)[C@H](CO)O1 | . | . | -3.0 | -12.5 | . | .
CN(C)CC(=O)NC[C@H]1N[C@@H](CO)[C@H]1c1ccc(-c2cccc(C#N)c2)cc1 | . | . | 3.1 | 51.3* | . | .
SMILES | PREPL inhibitor | DNA FID counter | RAD54 inh | RAD52 inh | UBC13 polyUb | MIN6 prolif
C[C@@H]1CCCCO[C@@H](CN(C)C)[C@@H](C)CN([C@H](C)CO)C(=O)c2cc(NC(=O)Nc3ccc(C(F)(F)F)cc3)ccc2O1 | . | . | -1.4 | 53.8* | . | .
NCC[C@@H]1CC[C@@H](NC(=O)C2CCCCC2)[C@@H](CO)O1 | . | . | 2.9 | -7.9 | . | .
CN(C)CCCNC(=O)C[C@@H]1CC[C@@H](NS(=O)(=O)c2ccc(F)cc2)[C@@H](CO)O1 | . | . | -11.5 | -18.8 | . | .
O=C1NC(=Nc2ccccc2)c2c1cccc2[N+](=O)[O-] | 2.1 | 5.2 | 18.2 | . | 4.5 | 0.0*
CCCC#Cc1cnc2c(c1)C(=O)N([C@@H](C)CO)C[C@@H](C)[C@@H](CN(C)Cc1ccccc1)O2 | . | . | . | 1.7 | . | .
Cc1ccc(-c2nc(Nc3ccc(N4CCOCC4)cc3)c3ccccc3n2)cc1 | 46.0* | -2.9 | 4.2 | -4.9 | 6.6 | -3.6
C[C@@H]1CN([C@@H](C)CO)C(=O)c2cc(NS(=O)(=O)c3ccc(Cl)cc3)ccc2O[C@@H](C)CCCCO[C@H]1CN(C)Cc1ccc2c(c1)OCO2 | . | . | -6.5 | 46.1 | . | .
Cc1ccc(NC(=S)N(CCCN(C)C)Cc2cc3cc4c(cc3[nH]c2=O)OCO4)cc1 | 14.1 | 37.5* | . | -7.1 | 7.4 | -4.0
C[C@@H]1CN([C@@H](C)CO)C(=O)c2cc(NC(=O)Nc3ccc(F)cc3)ccc2O[C@@H]1CN(C)S(=O)(=O)c1cn(C)cn1 | . | . | -1.1 | 10.4 | . | .
O=C(OC[C@@H]1[C@H]2c3ccccc3OC1(CO)N=C1SCCCN12)c1ccccc1 | . | . | 2.9 | -3.2 | . | .
Cn1c(=O)c2c(ncn2CCCc2ccccc2)n(C)c1=O | 3.1 | -4.7 | 1.6 | . | -0.3 | -3.0
COc1ccc(CN(C)C[C@H]2OCCCC[C@H](C)Oc3ccc(NS(=O)(=O)c4ccc(F)cc4)cc3C(=O)N([C@H](C)CO)C[C@H]2C)cc1 | . | . | -0.2 | 54.9* | . | .
O=[N+]([O-])c1ccc2[nH]cc(S(=O)(=O)N3CCN(c4cccc(Cl)c4)CC3)c2c1 | -10.1 | 38.5* | 0.2 | -15.9 | -3.1 | -7.8
Cc1cccc(-c2nc(NCCCN3CCOCC3)c3ccccc3n2)c1 | 7.3 | 52.9* | 31.2 | . | 7.5 | -3.8
COc1ccc(Cn2c(=O)[nH]c3cc(OC)c(OC)cc3c2=O)cc1 | -2.3 | -4.0 | -1.1 | -10.1 | 5.2 | 3.0
CCN(CC)C(=O)C12CC3CC(CC(Cl)(C3)C1)C2 | 3.6 | -2.2 | . | -3.2 | -2.1 | 2.4
O=C(C1CCCC1)N1C[C@@H]2N[C@H](C1)C2c1ccc(/C=C/c2ccccc2)cc1 (stereo not given in full) | . | . | . | 58.0* | . | .

Source: PubChem BioAssay (several laboratories)
